Assay results: PubChem BioAssay AID1159580 (chemical genetic matrix, 2015)
Several values for one entry are separate records, joined by “and”; a condition that tells them apart may be missing. Equal values may be shown once. In all, about 5,500 compounds went through this assay and about 2,000 (36%) were called active. About 18% were inconclusive and are not listed. Cut-off read from the data, not from the text of the source: active = normalized growth mostly below about 0.91 (no sharp cut-off); inconclusive = no clear call, values can overlap the other calls; inactive = mostly above about 0.92. This is one part of the list.

Test: chemical genetic growth profiling, strain panel (AID 1159580);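 note: tested at 20 µM; growth read once vehicle control cultures reached saturation at 30 °C; 1 = growth at the plate median or of vehicle wells; lower values mean less growth of the strain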
Conditions: S. cerevisiae deletion strains, growth OD

Measured: normalized growth

C=C[C@@](C)(O)CCC1C(=C)C[C@H](O)C2C(C)(C)CCCC12C (some centres not stated)
active: locus YDR392W, strain spt3, active compounds read low 0.628
inactive: locus YAL013W, strain DEP1, active compounds read low 1.01 | locus YAL021C, strain ccr4, active compounds read low 1.01 | locus YAL026C, strain drs2, active compounds read low 0.972 | locus YAL030W, strain snc1, active compounds read low 0.996 | locus YBL061C, strain skt5, active compounds read low 0.988 | locus YBR009C, strain hhf1, active compounds read low 0.986 | locus YBR021W, strain FUR4, active compounds read low 0.998 | locus YBR023C, strain chs3, active compounds read low 0.978 | locus YBR171W, strain sec66, active compounds read low 0.976 | locus YBR229C, strain ROT2, active compounds read low 1.01 | locus YBR231C, strain swc5, active compounds read low 1 | locus YBR279W, strain paf1, active compounds read low 0.998 | locus YCL011C, strain gbp2, active compounds read low 0.991 | locus YCL016C, strain dcc1, active compounds read low 0.971 | locus YCL029C, strain bik1, active compounds read low 1.02 | locus YCL061C, strain MRC1, active compounds read low 0.98 | locus YCL069W, strain vba3, active compounds read low 0.999 | locus YCR088W, strain abp1, active compounds read low 0.99 | locus YDL005C, strain med2, active compounds read low 0.976 | locus YDL035C, strain GPR1, active compounds read low 0.991 | locus YDL040C, strain nat1, active compounds read low 0.997 | locus YDL074C, strain BRE1, active compounds read low 0.974 | locus YDL101C, strain DUN1, active compounds read low 1.01 | locus YDL134C, strain PPH21, active compounds read low 1.01 | locus YDL185W, strain tfp1, active compounds read low 1.02 | locus YDL192W, strain arf1, active compounds read low 1.02 | locus YDR001C, strain nth1, active compounds read low 0.989 | locus YDR069C, strain doa4, active compounds read low 0.99 | locus YDR101C, strain arx1, active compounds read low 1 | locus YDR137W, strain rgp1, active compounds read low 0.859 | locus YDR150W, strain NUM1, active compounds read low 1.01 | locus YDR159W, strain sac3, active compounds read low 1.01 | locus YDR162C, strain NBP2, active compounds read low 0.994 | locus YDR195W, strain ref2 1.05 | locus YDR297W, strain sur2, active compounds read low 0.993 | locus YDR318W, strain mcm21, active compounds read low 1.02 | locus YDR334W, strain swr1, active compounds read low 0.993 | locus YDR335W, strain msn5, active compounds read low 1.01 | locus YDR388W, active compounds read low 1.02 | locus YDR502C, strain sam2, active compounds read low 1.01 | locus YEL003W, strain gim4, active compounds read low 1 | locus YEL037C, strain rad23, active compounds read low 0.987 | locus YEL061C, strain CIN8 (second series), active compounds read low 0.992 | locus YEL061C, strain CIN8, active compounds read low 1.01 | locus YER015W, strain faa2, active compounds read low 0.995 | locus YER016W, strain bim1, active compounds read low 0.996 | locus YER110C, active compounds read low 1.03 | locus YER111C, strain swi4, active compounds read low 0.976 | locus YER155C, strain BEM2 (second series), active compounds read low 1.01 | locus YER155C, strain BEM2, active compounds read low 1.01 | locus YER167W, strain BCK2, active compounds read low 1.01 | locus YFR010W, strain ubp6, active compounds read low 1.01 | locus YGL078C, strain dbp3, active compounds read low 1.02 | locus YGL086W, strain mad1, active compounds read low 1.02 | locus YGL167C, strain pmr1, active compounds read low 0.97 | locus YGL173C, strain kem1, active compounds read low 0.974 | locus YGL227W, strain vid30, active compounds read low 0.997 | locus YGL240W, strain doc1, active compounds read low 1 | locus YGL248W, strain PDE1, active compounds read low 1.01 | locus YGL253W, strain hxk2, active compounds read low 0.984 | locus YGR078C, strain PAC10, active compounds read low 1 | locus YGR135W, strain pre9, active compounds read low 1 | locus YGR229C, strain SMI1, active compounds read low 1 | locus YGR252W, strain gcn5, active compounds read low 0.995 | locus YHR013C, strain ard1, active compounds read low 1.02 | locus YHR027C, strain rpn1, active compounds read low 1 | locus YHR030C, strain SLT2, active compounds read low 1.01 and 0.934 | locus YHR079C, strain IRE1 (second series), active compounds read low 1.02 | locus YHR079C, strain IRE1, active compounds read low 0.955 | locus YHR094C, strain hxt1, active compounds read low 1.02 | locus YHR129C, strain ARP1, active compounds read low 1.01 | locus YHR142W, strain chs7, active compounds read low 0.957 | locus YHR200W, strain rpn10, active compounds read low 1.04 | locus YIL066C, strain RNR3, active compounds read low 1.02 | locus YIL073C, strain SPO22, active compounds read low 1.06 | locus YIL125W, strain kgd1, active compounds read low 1.02 | locus YIR030C, strain dcg1, active compounds read low 1.02 | locus YJL092W, strain hpr5, active compounds read low 0.993 | locus YJL095W, strain BCK1 (second series), active compounds read low 0.992 | locus YJL095W, strain BCK1, active compounds read low 0.999 and 0.952 | locus YJL115W, strain asf1, active compounds read low 0.99 | locus YJL129C, strain trk1, active compounds read low 0.966 | locus YJL134W, strain LCB3, active compounds read low 1.01 | locus YJL154C, strain vps35, active compounds read low 0.997 | locus YJL164C, strain tpk1, active compounds read low 0.982 | locus YJL166W, strain qcr8, active compounds read low 0.981 | locus YJL168C, strain set2, active compounds read low 1.03 | locus YJL187C, strain SWE1 (second series), active compounds read low 1 | locus YJL187C, strain SWE1, active compounds read low 0.991 | locus YJR043C, strain POL32, active compounds read low 0.997 | locus YJR066W, strain TOR1, active compounds read low 0.923
